Our source for the composite z-score and z-score values is PubChem BioAssay.

Experiment [1] is described as follows: small molecules captured by biotinylated probe aFSTL3 – biochemical, small-molecule microarray, fluorescence 635/667, stem cell growth factor project, primary screen (AID 1064).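 Note: measures binding of the biotinylated anti-FSTL3 antibody to printed compounds.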 Particulars: higher = more signal.
A short description of experiment [2]: binders from COS7 lysate, DM2A8 probe, primary screen, torsin A project, cell lysate, small-molecule microarray, fluorescence 635/667 (AID 1065). Particulars: higher = more signal, COS7 lysate expressing mutant human TOR1A.
Experiment [3] can be described thus: small molecules captured by biotinylated probe aFGF2 – biochemical, small-molecule microarray, fluorescence 635/667, stem cell growth factor project, primary screen (AID 1067).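 Note: measures binding of biotinylated aFGF2 protein to printed compounds on slides; z-score merges feature fluorescence and signal-to-noise across triplicate slides.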 Particulars: higher = more signal.
A short description of experiment [4]: small molecules captured by biotinylated probe aFGF10 – biochemical, small-molecule microarray, fluorescence 635/667, stem cell growth factor project, primary screen (AID 1071).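 Note: score merges 667 nm spot intensity and signal to noise from triplicate slides.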 Particulars: higher = more signal.
Experiment [5] deals with Neurogenic locus notch homolog protein 2 (Homo sapiens) (UniProt Q04721). Put plainly: small molecules binding Notch2 protein – biochemical, small-molecule microarray, 635 nm fluorescence, stem cell growth factors, primary screen (AID 1073). Particulars: higher = more signal.
Experiment [6] deals with Pro-neuregulin-1, membrane-bound isoform (Homo sapiens) (UniProt Q02297). Put plainly: small molecules binding neuregulin-1 protein – biochemical, small-molecule microarray, fluorescence 635/667, psychiatric disease protein project, primary screen (AID 1075).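 Note: score combines 667 nm spot fluorescence with signal to noise.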 Particulars: NRG1 binding, 635 nm fluorescence, higher = more signal.
For experiment [7], the system named is Neuregulin-1 EGF-like domain. The experiment is described as follows: small molecules binding NRG1 EGF domain – biochemical, small-molecule microarray, 635 nm fluorescence, primary screen (AID 1081).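 Note: binding of the protein to compounds printed on small-molecule microarray slides.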 Particulars: higher = more signal.
A short description of experiment [8]: FRG1 expression reporter modulators in myotubes – cell-based, C2C12 myotubes, firefly/Renilla luciferase, luminescence, FRG1 inhibition for FSHD, primary screen (AID 1084). Particulars: FRG1 promoter luciferase, higher = more signal, called active from +8 up or from −8 down.
Experiment [9] in a line: small molecules captured by biotinylated probe aFST – biochemical, small-molecule microarray, fluorescence 635/667, stem cell growth factor project, primary screen (AID 1086).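 Note: score merges 667 nm fluorescence with signal-to-noise of each printed compound spot.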 Particulars: higher = more signal.
A short description of experiment [10]: binders of probe aHhip on microarray, primary screen, stem cell growth factor project, biochemical, small-molecule microarray, fluorescence 635/667 (AID 1087).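 Note: score merges spot fluorescence at 667nm with spot signal to noise ratio.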 Particulars: higher = more signal.
In experiment [11] the test system is PRMT1 (protein arginine N-methyltransferase 1). The experiment is described as follows: small molecules binding arginine methyltransferase PRMT1 – biochemical, small-molecule microarray, 635 nm fluorescence, primary screen (AID 1088).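 Note: binding of Prmt1 protein to compounds spotted on small-molecule microarray slides.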 Particulars: higher = more signal.
The nature of experiment [12]: growth effects on S. cerevisiae YJM789 – YJM789 clinical isolate, OD600, 24 h, basal, primary screen (AID 1089).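 Note: growth of clinical yeast isolate S. cerevisiae YJM 789 seeded 1000 cells per well; test concentration not given here.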 Particulars: higher = more signal, called active from +8 up or from −8 down.
Experiment [13] is described as follows: S. pombe growth modifiers, basal conditions – strain 972, OD600, 24 h, no modulator, primary screen (AID 1090).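 Note: basal condition with compound alone and no growth modifier present; test concentration not given here.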 Particulars: S. pombe 972 growth, higher = more signal, called active from +8 up or from −8 down.
Experiment [14] is described as follows: budding yeast growth modifiers under rapamycin – strain BY4716, OD600, 96 h, primary screen (AID 1091). Note: test concentration not given here. Particulars: S. cerevisiae BY4716 + rapamycin, higher = more signal, called active from +8 up or from −8 down.
For experiment [15], the target named is Torsin-1A-interacting protein 2 (Homo sapiens) (UniProt Q8NFQ8). The experiment is described as follows: small molecules binding lysate-expressed LULL1 – cell lysate, human LULL1 lysate, 635/667 nm fluorescence, primary screen (AID 1092).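 Note: probe is lysate of COS7 cells overexpressing human LULL1; score merges per-feature 667 nm fluorescence with signal-to-noise.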 Particulars: small-molecule microarray, hLULL1 lysate binding, 635 nm fluorescence; higher = more signal.
A short description of experiment [16]: optical density change of DRC41 E. coli – strain DRC41, OD650, 24 h, E. coli filamentation project, primary screen (AID 1093).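 Note: MC1000 strain lacking acrAB efflux and sulA so SOS filamentation is blocked; test concentration not given here.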 Particulars: E. coli DRC41 growth, higher = more signal, called active from +8 up or from −8 down.
Experiment [17] is described as follows: probe aLefty2 binding to arrayed compounds – biochemical, biotinylated probe, 635/667 nm fluorescence, primary screen (AID 1094).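 Note: score merges spot fluorescence near 667 nm with spot signal-to-noise ratio.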 Particulars: small-molecule microarray, higher = more signal.
Experiment [18] has as its system Noggin (protein binding on small-molecule microarray). Put plainly: small molecules binding Noggin protein – biochemical, 635/667 nm fluorescence, primary screen (AID 1095).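 Note: score merges 667 nm feature fluorescence with signal to noise over triplicate slides.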 Particulars: 635 nm fluorescence, higher = more signal.
Experiment [19] concerns the target Neurogenic locus notch homolog protein 3 (Homo sapiens) (UniProt Q9UM47). Put plainly: small molecules binding NOTCH3 protein – biochemical, 635/667 nm fluorescence, primary screen (AID 1096). Particulars: small-molecule microarray, 635 nm fluorescence, higher = more signal.
The nature of experiment [20]: probe aEGFR binding to arrayed compounds – biochemical, biotinylated probe, 635/667 nm fluorescence, primary screen (AID 1097).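 Note: probe is a biotinylated anti-EGFR antibody binding compounds printed on slides; score combines fluorescence near 667 nm and signal to noise of each spot.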 Particulars: small-molecule microarray, higher = more signal.

The source made the active and inactive calls.

Sequence of Neurogenic locus notch homolog protein 3 (Homo sapiens) (Q9UM47 whole entry, looked up): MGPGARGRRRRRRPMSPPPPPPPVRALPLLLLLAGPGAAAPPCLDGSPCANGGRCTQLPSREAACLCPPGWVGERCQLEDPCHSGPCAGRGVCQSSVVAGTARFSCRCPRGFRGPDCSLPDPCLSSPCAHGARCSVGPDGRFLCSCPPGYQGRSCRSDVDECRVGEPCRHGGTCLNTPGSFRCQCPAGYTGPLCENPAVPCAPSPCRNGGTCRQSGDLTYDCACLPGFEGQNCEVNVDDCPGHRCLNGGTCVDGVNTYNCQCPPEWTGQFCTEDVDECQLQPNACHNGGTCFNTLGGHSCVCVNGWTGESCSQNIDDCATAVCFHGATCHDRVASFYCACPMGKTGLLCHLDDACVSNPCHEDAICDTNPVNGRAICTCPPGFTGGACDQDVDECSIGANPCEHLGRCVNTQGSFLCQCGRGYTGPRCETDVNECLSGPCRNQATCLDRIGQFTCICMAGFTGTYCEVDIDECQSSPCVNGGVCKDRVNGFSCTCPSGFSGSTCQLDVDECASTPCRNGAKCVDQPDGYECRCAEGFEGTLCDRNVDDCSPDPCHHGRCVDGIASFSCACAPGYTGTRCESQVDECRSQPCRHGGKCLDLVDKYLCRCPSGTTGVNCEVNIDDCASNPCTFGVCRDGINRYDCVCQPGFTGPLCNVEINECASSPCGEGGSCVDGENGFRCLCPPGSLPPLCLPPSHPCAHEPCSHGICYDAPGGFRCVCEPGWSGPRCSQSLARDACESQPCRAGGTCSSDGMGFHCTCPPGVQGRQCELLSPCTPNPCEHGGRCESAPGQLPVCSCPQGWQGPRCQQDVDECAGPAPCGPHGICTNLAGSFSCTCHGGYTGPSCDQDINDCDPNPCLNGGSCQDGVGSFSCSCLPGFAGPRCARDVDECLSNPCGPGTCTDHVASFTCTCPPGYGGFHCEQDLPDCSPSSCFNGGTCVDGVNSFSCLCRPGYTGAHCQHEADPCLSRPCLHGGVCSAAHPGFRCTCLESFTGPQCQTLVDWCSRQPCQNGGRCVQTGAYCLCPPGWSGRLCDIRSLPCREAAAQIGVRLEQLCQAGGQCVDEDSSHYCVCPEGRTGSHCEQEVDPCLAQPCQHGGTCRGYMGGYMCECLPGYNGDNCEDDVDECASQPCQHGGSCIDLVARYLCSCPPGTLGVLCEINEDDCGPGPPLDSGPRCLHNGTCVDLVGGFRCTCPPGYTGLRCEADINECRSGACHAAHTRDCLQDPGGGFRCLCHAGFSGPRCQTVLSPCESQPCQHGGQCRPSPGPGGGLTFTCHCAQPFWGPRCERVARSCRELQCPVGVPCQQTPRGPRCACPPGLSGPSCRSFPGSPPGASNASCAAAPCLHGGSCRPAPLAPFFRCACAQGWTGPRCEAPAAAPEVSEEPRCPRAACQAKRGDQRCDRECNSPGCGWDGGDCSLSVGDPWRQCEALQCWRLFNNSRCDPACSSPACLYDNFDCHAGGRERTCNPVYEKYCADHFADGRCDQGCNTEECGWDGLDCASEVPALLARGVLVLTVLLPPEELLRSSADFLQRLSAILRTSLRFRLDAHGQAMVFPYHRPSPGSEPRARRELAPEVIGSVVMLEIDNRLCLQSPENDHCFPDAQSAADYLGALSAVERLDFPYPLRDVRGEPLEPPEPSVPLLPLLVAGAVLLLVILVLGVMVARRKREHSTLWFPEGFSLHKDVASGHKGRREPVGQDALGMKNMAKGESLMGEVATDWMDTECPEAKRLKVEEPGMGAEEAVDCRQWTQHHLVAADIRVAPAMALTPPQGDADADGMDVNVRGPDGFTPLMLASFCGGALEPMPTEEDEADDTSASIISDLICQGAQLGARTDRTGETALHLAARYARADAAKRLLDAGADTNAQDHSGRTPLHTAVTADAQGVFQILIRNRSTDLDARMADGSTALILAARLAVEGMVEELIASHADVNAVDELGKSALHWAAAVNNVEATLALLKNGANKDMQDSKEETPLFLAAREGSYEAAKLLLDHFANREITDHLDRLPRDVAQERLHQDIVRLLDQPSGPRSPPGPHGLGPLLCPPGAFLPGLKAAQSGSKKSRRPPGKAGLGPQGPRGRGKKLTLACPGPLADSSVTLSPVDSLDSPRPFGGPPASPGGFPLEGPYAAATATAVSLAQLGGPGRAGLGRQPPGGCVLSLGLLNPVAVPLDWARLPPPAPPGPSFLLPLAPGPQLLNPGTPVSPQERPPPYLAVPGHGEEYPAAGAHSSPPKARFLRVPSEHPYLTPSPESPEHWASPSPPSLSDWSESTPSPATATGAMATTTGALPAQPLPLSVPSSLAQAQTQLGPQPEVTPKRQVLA
Sequence of Neurogenic locus notch homolog protein 2 (Homo sapiens) (Q04721 whole entry, looked up, canonical isoform): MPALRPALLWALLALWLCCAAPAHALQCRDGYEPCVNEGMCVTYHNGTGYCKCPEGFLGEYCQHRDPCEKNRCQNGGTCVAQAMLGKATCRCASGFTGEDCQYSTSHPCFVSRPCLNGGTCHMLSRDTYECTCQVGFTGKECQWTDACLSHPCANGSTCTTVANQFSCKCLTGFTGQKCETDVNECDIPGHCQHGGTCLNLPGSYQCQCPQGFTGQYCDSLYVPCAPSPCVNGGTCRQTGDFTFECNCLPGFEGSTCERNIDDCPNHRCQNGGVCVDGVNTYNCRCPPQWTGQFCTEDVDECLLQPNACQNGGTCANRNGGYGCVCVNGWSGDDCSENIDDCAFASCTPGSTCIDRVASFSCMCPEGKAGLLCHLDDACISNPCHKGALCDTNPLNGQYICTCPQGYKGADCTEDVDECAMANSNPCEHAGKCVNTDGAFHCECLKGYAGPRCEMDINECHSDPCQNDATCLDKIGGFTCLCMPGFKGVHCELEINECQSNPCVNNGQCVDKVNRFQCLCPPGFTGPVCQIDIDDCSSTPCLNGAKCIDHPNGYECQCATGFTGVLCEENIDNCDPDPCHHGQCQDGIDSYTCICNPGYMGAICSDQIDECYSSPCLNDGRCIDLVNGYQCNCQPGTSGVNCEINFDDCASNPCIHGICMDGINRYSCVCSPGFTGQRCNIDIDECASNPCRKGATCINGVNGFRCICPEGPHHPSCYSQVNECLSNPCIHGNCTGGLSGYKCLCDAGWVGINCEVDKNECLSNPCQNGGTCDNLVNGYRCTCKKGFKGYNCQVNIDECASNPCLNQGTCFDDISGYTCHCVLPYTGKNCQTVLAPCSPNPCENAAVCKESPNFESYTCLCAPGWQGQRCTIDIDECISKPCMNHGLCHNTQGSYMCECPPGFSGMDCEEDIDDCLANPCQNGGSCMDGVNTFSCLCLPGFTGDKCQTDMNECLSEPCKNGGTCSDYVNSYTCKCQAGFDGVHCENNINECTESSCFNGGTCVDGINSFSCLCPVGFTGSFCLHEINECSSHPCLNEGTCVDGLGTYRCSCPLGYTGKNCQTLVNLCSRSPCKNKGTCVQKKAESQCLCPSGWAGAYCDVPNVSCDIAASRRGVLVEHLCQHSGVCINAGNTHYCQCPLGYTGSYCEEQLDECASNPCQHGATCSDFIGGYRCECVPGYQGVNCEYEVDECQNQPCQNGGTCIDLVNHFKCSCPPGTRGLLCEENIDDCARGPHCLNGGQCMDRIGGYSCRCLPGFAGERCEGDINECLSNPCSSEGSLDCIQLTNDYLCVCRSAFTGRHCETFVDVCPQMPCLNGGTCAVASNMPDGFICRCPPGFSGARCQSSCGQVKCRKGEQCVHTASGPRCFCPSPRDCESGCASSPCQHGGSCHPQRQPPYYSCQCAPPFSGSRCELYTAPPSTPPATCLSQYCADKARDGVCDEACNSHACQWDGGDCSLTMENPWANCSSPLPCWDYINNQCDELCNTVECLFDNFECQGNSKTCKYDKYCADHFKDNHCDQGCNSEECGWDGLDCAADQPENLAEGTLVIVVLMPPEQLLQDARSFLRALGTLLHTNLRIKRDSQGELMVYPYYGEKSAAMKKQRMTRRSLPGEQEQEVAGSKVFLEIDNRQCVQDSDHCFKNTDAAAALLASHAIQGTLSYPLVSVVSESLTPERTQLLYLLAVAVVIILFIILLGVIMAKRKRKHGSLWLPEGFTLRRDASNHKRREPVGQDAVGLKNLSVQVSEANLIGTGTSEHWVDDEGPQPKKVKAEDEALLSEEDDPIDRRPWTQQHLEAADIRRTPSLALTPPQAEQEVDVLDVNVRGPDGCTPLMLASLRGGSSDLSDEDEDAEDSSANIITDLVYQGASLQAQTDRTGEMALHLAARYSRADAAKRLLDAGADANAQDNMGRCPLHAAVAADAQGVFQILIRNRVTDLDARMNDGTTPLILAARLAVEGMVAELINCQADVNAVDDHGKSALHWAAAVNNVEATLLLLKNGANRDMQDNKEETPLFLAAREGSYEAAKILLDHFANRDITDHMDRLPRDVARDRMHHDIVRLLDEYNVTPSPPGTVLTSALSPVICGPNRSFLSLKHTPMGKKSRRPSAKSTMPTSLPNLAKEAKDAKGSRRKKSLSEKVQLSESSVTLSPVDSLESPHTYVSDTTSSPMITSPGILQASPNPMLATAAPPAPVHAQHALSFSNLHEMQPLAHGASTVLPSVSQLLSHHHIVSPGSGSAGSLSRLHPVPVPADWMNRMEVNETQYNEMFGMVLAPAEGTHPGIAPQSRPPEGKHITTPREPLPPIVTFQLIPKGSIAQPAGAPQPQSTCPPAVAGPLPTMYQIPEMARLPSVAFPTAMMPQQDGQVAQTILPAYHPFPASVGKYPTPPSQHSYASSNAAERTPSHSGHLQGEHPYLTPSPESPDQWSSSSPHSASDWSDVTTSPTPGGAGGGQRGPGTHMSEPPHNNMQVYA

`C=CCC(OC(C)=O)[C@@H]1[C@@H](N(Cc2cc3ccccc3o2)C(=O)c2cccc3ccccc23)c2cc(OCCCO)ccc2N1C(=O)c1ccc2ccccc2c1` (stereo not given in full): the composite z-score was -0.16 in experiment [1]; -0.267 in experiment [2]; -0.0993 in experiment [3]; 0.277 in [4]; -0.0361 in experiment [5]; -0.223 in experiment [6]. The composite z-score was 0.272 in experiment [7]; 0.296 in [9]; -0.128 in experiment [10]; -0.305 in experiment [11]; 0.583 in experiment [15]; 0.0826 in [17]. In addition, the composite z-score in experiment [18] is 0.413; in experiment [19], 0.222; in experiment [20], -0.139. Further, the z-score is -4.21 (inactive) in experiment [8]; 0.0315 (inactive) in [12]; -0.943 (inactive) in experiment [13]; -0.0147 (inactive) in experiment [14]; -0.234 (inactive) in experiment [16].
Regarding `COc1cc2c(cc1O)C(c1ccc(CN3CCCC3)cc1)N(Cc1cccc(OC(F)(F)F)c1)CC2` (stereo not given), the composite z-score in experiment [1] was 0.254; in experiment [2], 0.956; in [3], -0.0568; in [4] it was 0.0247; in [5] it was 0.473; in experiment [6], 1.56. In addition, the composite z-score in experiment [7] is 1.27; in [9], 0.155; in experiment [10] it was -0.0317; in experiment [11], 0.996; in experiment [15], 3.04; in experiment [17], 0.045. Besides, the composite z-score in [18] was 0.0433; in experiment [19], 0.499; in experiment [20] it was 0.213. Further, the z-score in experiment [8] was -0.232 (inactive); in experiment [12], -26.1 (active); in experiment [13], -20.2 (active); in [14], -3.95 (inactive); in experiment [16], -6.17 (inactive).
In the case of `COC(=O)[C@]1(CO)N=C(c2ccc(OCCCO)cc2)O[C@@H]1c1ccccc1CN=[N+]=[N-]`, the composite z-score in [1] was -0.0858; in experiment [2], -0.132; in experiment [3], -0.155; in experiment [4] it was -0.546; in experiment [5], -0.663; in experiment [6] it was -0.12. Moreover, the composite z-score is 1.16 in experiment [7]; -0.144 in [9]; -0.286 in [10]; 0.575 in [11]; 0.852 in [15]; -0.0884 in experiment [17]. The composite z-score in experiment [18] was 0.227; in experiment [19], -0.318; in experiment [20], -0.285. Besides, the z-score was 1.7 (inactive) in [8]; 0.11 (inactive) in experiment [12]; 0.44 (inactive) in experiment [13]; 1.85 (inactive) in [14]; 0.628 (inactive) in [16].
Regarding `C=C(C(=O)CC[C@@H](OC(C)=O)c1cccc(OCCO)c1)C(C)C`, the composite z-score in experiment [1] is -0.0377; in experiment [2], 0.108; in experiment [3] it was -0.0996; in experiment [4], 0.365; in experiment [5] it was -0.768; in [6] it was 1.92. Also, the composite z-score is 0.568 in experiment [7]; -0.337 in [9]; -0.0672 in experiment [10]; 0.745 in [11]; 1.62 in experiment [15]; -0.186 in experiment [17]. Also, the composite z-score in experiment [18] was -0.0056; in experiment [19], 0.507; in experiment [20] it was -0.207. Besides, the z-score in experiment [8] was 0.44 (inactive); in experiment [12], 1.55 (inactive); in experiment [13] it was -0.464 (inactive); in experiment [14], 0.339 (inactive); in [16], 0.351 (inactive).
Turning to `C=CCNC(=O)[C@@H]1[C@H]2C(=O)O[C@H](c3ccccc3)[C@H](c3ccccc3)N2[C@H](c2ccccc2OCCO)[C@@]12C(=O)N(C(=O)OCCOC)c1ccc(C#CCCO)cc12`, the composite z-score in experiment [1] is -0.0812; in [2], 0.693; in experiment [3], 0.0645; in experiment [4] it was 1.05; in experiment [5], 0.742; in experiment [6], 1.2. The composite z-score in [7] was 1.21; in experiment [9], -0.66; in [10], 0.277; in [11], 1.55; in [15], 2.88; in experiment [17] it was -0.135. Besides, the composite z-score in experiment [18] came out at 0.96; in experiment [19], 1.08; in [20], 0.038. In addition, the z-score in [8] was 0.0106 (inactive); in [12] it was 0.656 (inactive); in experiment [13], 0.619 (inactive); in [14], 3.69 (inactive); in experiment [16] it was -0.625 (inactive).
